Reference: PubChem BioAssay (NCI)
This is part of a sample that, as a whole, favours compounds with a hit. Of some 83,000 tested, about 20% had one in any assay.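 Results are percent growth after 48 hours of single-concentration exposure. 100 means growth as in untreated cells, lower positive values show inhibition; negative values down to -100 show cell death.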 A number with no mark means an inactive call. Calls of active or inactive are those of the source. Rule for the calls: active = growth percent below 10; inactive = the rest.

Tests used:
Assay in all cases: NCI-60 one-dose screen, 48 h (100 = growth as untreated, 0 = no growth, -100 = all killed)
Conditions in all cases: 10 µM unless noted
HCT-15 colon = tested on: HCT-15 colon
HT29 colon = tested on: HT29 colon
SNB-75 CNS = tested on: SNB-75 CNS
SNB-19 CNS = tested on: SNB-19 CNS
U251 CNS = tested on: U251 CNS
PC-3 prostate = tested on: PC-3 prostate
SK-MEL-5 melanoma = tested on: SK-MEL-5 melanoma
UACC-62 melanoma = tested on: UACC-62 melanoma
LOX IMVI melanoma = tested on: LOX IMVI melanoma
SK-MEL-28 melanoma = tested on: SK-MEL-28 melanoma
SK-MEL-2 melanoma = tested on: SK-MEL-2 melanoma
EKVX NSCLC = tested on: EKVX NSCLC
SN12C renal = tested on: SN12C renal
UO-31 renal = tested on: UO-31 renal
TK-10 renal = tested on: TK-10 renal
ACHN renal = tested on: ACHN renal
CAKI-1 renal = tested on: CAKI-1 renal
A498 renal = tested on: A498 renal
CCRF-CEM leukemia = tested on: CCRF-CEM leukemia
MOLT-4 leukemia = tested on: MOLT-4 leukemia

| Compound | growth (HCT-15 colon) | growth (HT29 colon) | growth (SNB-75 CNS) | growth (SNB-19 CNS) | growth (U251 CNS) | growth (PC-3 prostate) | growth (SK-MEL-5 melanoma) | growth (UACC-62 melanoma) | growth (LOX IMVI melanoma) | growth (SK-MEL-28 melanoma) | growth (SK-MEL-2 melanoma) | growth (EKVX NSCLC) | growth (SN12C renal) | growth (UO-31 renal) | growth (TK-10 renal) | growth (ACHN renal) | growth (CAKI-1 renal) | growth (A498 renal) | growth (CCRF-CEM leukemia) | growth (MOLT-4 leukemia) |
| --- | --- | --- | --- | --- | --- | --- | --- | --- | --- | --- | --- | --- | --- | --- | --- | --- | --- | --- | --- | --- |
| COC(=O)Cc1nc(C#N)c(N(C)C)o1 | 99.4% | 106% | 78.5% | 96.1% | 98.8% | 99.4% | 102% | 87.6% | 97.7% | 104% | 89.4% | 116% | 90.3% | 82.4% | 93.3% | 101% | 97.2% | 125% | 92.9% | 97.6% |
| Cn1cc(-c2nn3cc(-c4ccccc4)nc3s2)c2ccccc21 | 44.7% | 44.5% | 39.8% | 73.4% | 77.9% | 75.9% | 65.5% | 54% | 79.4% | 71.1% | 79.6% | 72.5% | 78.7% | 42.8% | 95.5% | 74.2% | 55.3% | 85.3% | 76.4% | 65.3% |
| COc1ccccc1-n1c(-c2cc(O)ccc2C)cn2c3c(=O)[nH]c(=O)n(C)c3nc12 | 85.8% | 32% | -32% (active) | 82.1% | 83.8% | 67.1% | 77.3% | 77.8% | 38.9% | 96.9% | 89.7% | 87.4% | 41.6% | 36.4% | 99.2% | 27.1% | 39.8% | 106% | 114% | 71.5% |
| C=C1C(=O)O[C@H]2[C@H]1CC/C(COC(=O)NCCCCCCCCNC(=O)OC/C1=C/CC[C@@]3(C)O[C@H]3[C@H]3OC(=O)C(=C)[C@@H]3CC1)=C\CC[C@@]1(C)O[C@@H]21 | -83.9% (active) | -67.1% (active) | -19.8% (active) | 6.51% (active) | -48.2% (active) | -64.3% (active) | -85.3% (active) | -70.8% (active) | -78.2% (active) | -75.3% (active) | -57.5% (active) | -82.4% (active) | -68.7% (active) | -92.4% (active) | -97.9% (active) | -93.2% (active) | -90.1% (active) | -88.7% (active) | -47.3% (active) | -27.5% (active) |
